PAX8 reporter: inhibitors of PAX8-driven TPO luciferase reporter, primary screen, RMG-I cells, single concentration; actives 1.2% (n = 360,000); AID 652154, 2013; inhibition, % at 12.6 µM; SteadyGlo, 24 h;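 active = mean replicate inhibition at least 60% with every replicate also reaching 60%; inconclusive = only one of the two criteria is met; inactive = mean below 60% and not all replicates reaching 60%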;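 also: luciferase light reporting Pax8 driven TPO promoter activity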
LMP1 NFkB inh: EBV LMP1-driven NF-kappaB luciferase reporter inhibitors, primary screen, cell-based, luminescence, single point; inhibition, % at 12.5 µM; actives 0.69% (n = 350,000); LMP1-induced NF-kappaB luciferase reporter cells; in the data active = inhibition above about 41%; inconclusive = no clear call, values can overlap the other calls
LGR2 inh: inhibitors of bursicon-induced LGR2 CRE-luciferase signal, primary screen, cell-based, HEK293, CRE-luciferase reporter, bursicon stimulation; inhibition, % at 9.99 µM; Drosophila bursicon receptor LGR2 (rickets); bursicon-stimulated, 4 h; actives 0.35% (n = 380,000);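 active = drop in luminescence signal, shown as inhibition above about 50% in the replicate tests, limit read from the data, passing the limit was not always enough; inconclusive = probably only some replicates passing the limit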;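 also: agonist challenge used bursicon conditioned medium at about half maximal strength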
TRPM1 prom inh: inhibitors of MITF-dependent TRPM1 promoter reporter, primary screen, cell-based, SK-MEL-5, single point, luciferase; SK-MEL-5 TRPM1 promoter luciferase, 24 h; inhibition, % at 12.5 µM; AID 488899, 2010; actives 0.83% (n = 330,000);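 active = mean inhibition across replicates of 60% or more, whatever share of single replicates reaches that level; inconclusive = some that reach 60%, reason not given; inactive = mean inhibition across replicates below 60%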
Shn3 inh set2: reduction of Shn3 3'UTR firefly luciferase signal, primary screen, Schnurri-3 inhibitor project, cell-based, Clone20 osteoblasts, set 2. Clone20 osteoblast Shn3 3'UTR firefly luciferase, 24 h. inhibition, % at 12.5 µM. actives 0.52% (n = 360,000);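 active = mean inhibition of at least 75% with every replicate also reaching 75%; inconclusive = mean inhibition at least 75% but some replicate below; inactive = mean inhibition below 75%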
EWS-Fli inh: EWS/Fli-driven NR0B1 reporter inhibitors, primary screen, A673 cells, NR0B1 luciferase, luminescence, MLPCN library; actives 0.67% (n = 350,000); inhibition, % at 12.6 µM; viability-normalised;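 active = mean inhibition of at least 50% after viability correction, with every replicate also passing that limit; inconclusive = mean reaches 50% but only one of two replicates passes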;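 also: firefly luciferase signal divided by Alamar Blue viability fluorescence both relative to DMSO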
A number is an active result; - = inactive; ? = inconclusive; . = not tested or not shown. Most compounds without a hit are left out; they make up all but 2.2% or so of the library.

SMILES	PAX8 reporter	LMP1 NFkB inh	LGR2 inh	TRPM1 prom inh	Shn3 inh set2	EWS-Fli inh
CCOC(=O)c1c[nH]c(=O)c(Br)c1O	-	60.7	-	-	-	.
COc1ccc2c3c(n(C)c2c1)[C@@H](CO)N(C(=O)Nc1ccc(F)cc1)CC31CCN(Cc2cccnc2)CC1	.	.	-	.	.	-
CN(C)c1ccc(/C=C2\SC(=O)N(CC(O)Cn3c4ccccc4c4ccccc43)C2=O)cc1 (configuration not stated)	-	-	-	-	-	.
CCC(=O)N1C[C@H](O)COC[C@H]2O[C@@H](CC(=O)NCc3cc(F)cc(F)c3)CC[C@@H]21	-	.	-	.	.	-
C[C@@H]1CN([C@@H](C)CO)C(=O)c2cccc(NC(=O)Nc3ccccc3)c2O[C@@H]1CN(C)Cc1ccc(C(=O)Nc2ccccc2N)cc1	68	.	-	.	.	-
COc1ccc2c3c([nH]c2c1)[C@@H](CO)N(C(C)=O)CC31CCN(C(=O)Nc2c(C)noc2C)CC1	.	.	-	.	.	-
C[C@@H]1CN([C@@H](C)CO)C(=O)c2cccc(NS(=O)(=O)c3cn(C)cn3)c2O[C@H]1CN(C)Cc1ccncc1	-	.	-	.	.	-
COc1ccccc1NC(=O)N1CCCCN2[C@H](CO)[C@H](c3ccc(-c4ccc(C)cc4)cc3)[C@@H]2C1	-	.	-	.	.	-
Cc1ccc(S(=O)(=O)N2C[C@@H]3CCCC[C@@H]3[C@@H](C)[C@H]2c2cn(Cc3ccccc3)c3ccccc23)cc1	-	-	-	-	-	-
C[C@H]1CN([C@@H](C)CO)C(=O)c2cc(NC(=O)CCCN(C)C)ccc2O[C@H]1CN(C)CC1CCCCC1	.	.	-	.	.	-
C[C@@H]1CCCCO[C@H](CN(C)S(=O)(=O)c2ccc(Cl)cc2)[C@@H](C)CN([C@@H](C)CO)C(=O)c2cc(NS(=O)(=O)c3ccc(F)cc3)ccc2O1	75.1	.	-	.	.	-
O=C1/C(=C\c2ccco2)SC(=S)N1C1CCS(=O)(=O)C1 (configuration not stated)	-	.	-	.	-	-
N#CC(C#N)=NNc1ccc2cn[nH]c2c1	-	.	82	.	-	-
C[C@H]1CCCCO[C@@H](CN(C)C(=O)c2ccccc2)[C@@H](C)CN([C@@H](C)CO)C(=O)c2cc(NC(=O)c3ccccc3)ccc2O1	-	.	-	.	.	.
C[C@@H]1CN([C@@H](C)CO)C(=O)c2cc(NC(=O)Nc3ccc4c(c3)OCO4)ccc2O[C@@H]1CN(C)C(=O)Nc1ccc(C(F)(F)F)cc1	77	.	-	.	.	-
Cc1ccc(C(=O)Nc2nc(-c3ccccn3)cs2)cc1S(=O)(=O)N1CCOCC1	82	-	-	-	90	-
CCOc1ccc(CNC(=O)c2ccc(Sc3ccc(Cl)cc3)c(NC(C)=O)c2)cc1	-	-	-	-	-	.
C[C@@H]1CN([C@@H](C)CO)C(=O)c2cc(NC(=O)Nc3ccc(F)cc3)ccc2O[C@@H](C)CCCCO[C@H]1CN(C)Cc1ccc2c(c1)OCO2	-	.	-	.	.	-
COc1ccc(S(=O)(=O)N2CCN(CC(=O)Nc3cccc(F)c3)CC2)cc1	.	-	-	-	-	.
COc1cccc(NC(=O)N[C@@H]2C=C[C@H](CC(=O)N3CCOCC3)O[C@H]2CO)c1	-	.	-	.	.	-
Cc1ccc(NC(=O)c2cccc(Oc3ccc([N+](=O)[O-])cc3)c2)c(C(=O)O)c1	-	-	-	-	-	-
CCCN(C)C[C@H]1Oc2ncc(C#Cc3ccc(OC)cc3)cc2C(=O)N([C@H](C)CO)C[C@H]1C	.	.	-	.	.	-
Cn1nnnc1Sc1ncnc2scc(-c3ccc(C#N)cc3)c12	72	57	88	92	-	-
CCC(=O)Nc1ccc2c(c1)C(=O)N(C)C[C@H](OC)[C@H](C)CN(Cc1cccnc1)[C@@H](C)CO2	.	.	-	.	.	-
COc1ccc(-c2c(-c3ccccc3)c(C(=O)C(=O)NCCCN(C)C)n3ccc4cc(OC)c(OC)cc4c23)cc1OC	-	-	-	-	-	86
SMILES	PAX8 reporter	LMP1 NFkB inh	LGR2 inh	TRPM1 prom inh	Shn3 inh set2	EWS-Fli inh
C[C@@H]1CN([C@@H](C)CO)C(=O)c2cc(NC(=O)Nc3cccc4ccccc34)ccc2O[C@@H](C)CCCCO[C@H]1CN(C)S(=O)(=O)c1cccs1	-	.	-	.	.	-
CC(C)CC#Cc1ccc([C@H]2[C@@H](CO)N3CCCCN(C(=O)Nc4ccccc4)C[C@@H]23)cc1	-	.	-	.	.	-
COc1ccc2c3c(n(C)c2c1)[C@H](CO)NCC31CCN(CC2CC2)CC1	.	.	-	.	.	-
N#Cc1cc2c(nc1SC1CC(=O)N(c3ccccc3)C1=O)CCC2 (configuration not stated)	.	52	.	65	-	.
C[C@H](CO)N1C[C@H](C)[C@H](CN(C)C(=O)Cc2ccccc2)OCCCC[C@H](C)Oc2ccc(NS(=O)(=O)c3ccc(Cl)cc3)cc2C1=O	67	.	-	.	.	-
O=C(Nc1ccc(F)cc1)N1CC(=O)N2[C@@H](CO)[C@@H](c3ccc(-c4ccccc4)cc3)[C@@H]2C1	-	.	-	.	.	-
Cc1cc(C(=O)COC(=O)c2cccnc2Cl)c(C)n1CC1CCCO1 (configuration not stated)	-	65.1	.	-	-	-
OC[C@@H]1[C@H](c2ccc(C3=CCCCC3)cc2)[C@@H](CNC2CCCC2)N1CC1CC1	.	.	-	.	.	-
CCN(CC)CCNc1ccc(CO)c2oc3cc(Cl)ccc3c(=O)c12	-	-	.	.	-	-
CCOC(=O)CSC1=NC(=O)/C(=C/c2ccc(OC)cc2)S1	.	-	.	82	-	.
Cc1c(C(=O)N/N=C/c2ccc(Cl)cc2)[nH]c2ccc(Cl)cc12	-	-	-	-	-	59
O=C(COC(=O)/C(=C/c1cccs1)c1cccs1)NC(c1ccccc1)c1ccccc1	93.4	-	-	70.8	-	.
C[C@H](CO)N1C[C@H](C)[C@H](CN(C)S(C)(=O)=O)Oc2ccc(NC(=O)CCCCCC(=O)Nc3ccccc3N)cc2C1=O	-	.	-	.	.	-
C[C@@H]1CCCCO[C@@H](CN(C)S(=O)(=O)c2ccc(Cl)cc2)[C@H](C)CN([C@H](C)CO)C(=O)c2cc(NS(=O)(=O)c3ccc(F)cc3)ccc2O1	80.7	.	-	.	.	-
C[C@@H]1CCCCO[C@H](CN(C)S(=O)(=O)c2ccc(Cl)cc2)[C@@H](C)CN([C@@H](C)CO)C(=O)c2cc(NC(=O)CCC(F)(F)F)ccc2O1	93	.	-	.	.	-
C[C@@H]1CN([C@@H](C)CO)C(=O)c2cc(NC(=O)Nc3ccc(F)cc3)ccc2O[C@@H](C)CCCCO[C@@H]1CN(C)Cc1ccc(C(F)(F)F)cc1	79.8	.	-	.	.	-
COCC(=O)Nc1ccc2c(c1)[C@@H]1C[C@@H](CC(=O)O)O[C@H](CO)[C@@H]1O2	-	.	-	.	.	.
c1ccc(-c2cn3nc(-c4ccccc4)sc3n2)cc1	.	-	.	-	-	.
CCOC(=O)[C@]12CCC=C1N(Cc1ccc(Cl)cc1Cl)C(=O)[C@H](CC(=O)N1CCN(C(=O)c3ccco3)CC1)C2	79	.	-	.	.	-
CC=Cc1ccc2n(c1=O)C[C@@H]1[C@@H](CO)[C@H](C(=O)NCC3CC3)N(Cc3nccs3)[C@H]21 (mixture of isomers)	.	.	-	.	.	-
CC1(C(=O)NCc2ccccc2)Cc2c(-c3ccccc3)ccnc2O1 (configuration not stated)	-	.	-	.	-	59
Cc1noc(C)c1NC(=O)N(C)C[C@H]1OCCCC[C@H](C)Oc2ccc(N(C)C)cc2C(=O)N([C@H](C)CO)C[C@@H]1C	-	.	-	.	.	-

Source: PubChem BioAssay (Broad Institute)
